The structures appear in SMILES notation. The whole screen tested about 2,300 compounds, of which about 1,400 (61%) were called active. About 7% were inconclusive and are not listed. The rule behind the calls is not given here. The set was probably picked from earlier hits. These entries were drawn from the full list. Measured potencies and affinities stand elsewhere.

This assay deals with FAD-linked sulfhydryl oxidase ALR (Homo sapiens) (UniProt P55789). The assay is described as follows: inhibitors of human ALR sulfhydryl oxidase, dose response, biochemical, H2O2 detection, luminescence, cherry-pick (AID 493248). As to conditions: purified ALR, DTT oxidation, H2O2 HRP-luminol luminescence; at 10 µM (top of the series).
Chain of FAD-linked sulfhydryl oxidase ALR (Homo sapiens) (P55789 whole entry, looked up): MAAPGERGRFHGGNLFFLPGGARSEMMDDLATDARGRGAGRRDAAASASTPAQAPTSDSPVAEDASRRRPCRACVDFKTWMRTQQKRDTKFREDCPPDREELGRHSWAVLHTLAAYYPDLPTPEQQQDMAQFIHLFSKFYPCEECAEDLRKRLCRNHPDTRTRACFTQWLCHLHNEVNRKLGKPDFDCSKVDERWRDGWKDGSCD
As for `Cc1cccc(-c2n[nH]c(=S)n2/N=C/C=C/c2ccco2)c1`, the activity change, negative = inhibition was -98%.

As to `COc1c(/C=N/Nc2ccc(C(=O)O)cc2)c(CCN(C)C(C)=O)cc2c1OCO2`, the activity change, negative = inhibition was -95.6%.

Turning to `CC1CN(c2ccccc2)NC1=O` (configuration not stated), the activity change, negative = inhibition was determined as 23.1%.

On to `O=C(NCc1cccs1)c1nc2c(nnn2Cc2ccccc2Cl)c(=O)[nH]1`, for which the activity change, negative = inhibition is -7.82%.

Take `Cc1n[nH]c(C)c1Sc1ccccc1N`: the activity change, negative = inhibition was 54.6%.

`COc1cc(OC)cc(-c2cn[nH]c2N)c1`: the activity change, negative = inhibition was -60.4%.

Consider `Cc1ccc(N=Nc2c(N)[nH]n3c(=O)cc(C)nc23)cc1`, for which the activity change, negative = inhibition was -55.4%.

Take `Cc1nc(NS(=O)(=O)c2ccccc2C)c2c3c(sc2n1)CCC3`: the activity change, negative = inhibition was -0.709%.

As for `CC1CCc2c(sc(NC(=O)c3ccccc3C(=O)O)c2C#N)C1` (configuration not stated), the activity change, negative = inhibition is -85.9%.

Consider `COc1cccc(NC(=O)c2cc(OC)c(OC)c(OC)c2Br)c1`, for which the activity change, negative = inhibition was 4.6%.

In the case of `CCCCNc1cc(NC(C)=O)cc2cc(OC)c(OC)cc12`, the activity change, negative = inhibition is -66.6%.

Regarding `O=S(=O)(Nc1ncnc2sc3c(c12)CCC3)c1cc(F)ccc1F`, the activity change, negative = inhibition is 5.9%.

Take `CCC1(C)OC(=O)NN(c2ccc(C)cc2)C1(C)O` (configuration not stated): the activity change, negative = inhibition is -35.5%.

Take `COc1ccc(-c2cc(C(=O)NN)[nH]n2)cc1OC`: the activity change, negative = inhibition is -15.4%.

`Cc1ccc(O)c(-c2cc(C(=O)NCc3ccncc3)[nH]n2)c1`: the activity change, negative = inhibition is -50.3%.

With `O=C(Nc1ccccc1F)c1ccc(Cn2cc(Cl)cn2)cc1`, the activity change, negative = inhibition was -100%.

Take `Cn1nnc2c[n+](CC(=O)c3ccc(Cl)cc3)cc(Br)c21`: the activity change, negative = inhibition is -31%.

Regarding `Cc1ccc(-n2c([C@@H]3C[C@H]3c3ccccc3)n[nH]c2=S)cc1`, the activity change, negative = inhibition was -34.6%.

As for `COc1ccc(-c2n[nH]c(=S)n2-c2ccc(C)cc2)cc1OC`, the activity change, negative = inhibition amounted to 3.4%.

Turning to `Cc1cc(-c2n[nH]c(=S)n2-c2ccc(C)c(C)c2)no1`, the activity change, negative = inhibition was -43%.

Turning to `Cc1cccc(-n2c(-c3ccncc3)n[nH]c2=S)c1`, the activity change, negative = inhibition is -2.76%.

In the case of `COc1cc(/C=N/Nc2ccc(C(F)(F)F)cn2)ccc1O`, the activity change, negative = inhibition was -15%.

For `O=C(Cn1cc(C(F)(F)F)ccc1=O)N/N=C/c1ccc(O)cc1`, the activity change, negative = inhibition is 174%.

For the compound `COC(=O)Cc1c(C)c2ccc(OC(=O)c3ccccc3)cc2oc1=O`, the activity change, negative = inhibition was determined as 31.5%.

Take `CCCN(Cc1ccc(N(CC)CC)cc1)CC1CC1`: the activity change, negative = inhibition was -0.019%.

In the case of `CN(CC(=O)NC1CCCCC1)S(=O)(=O)c1cccc2cccnc12`, the activity change, negative = inhibition stood at 5.38%.

Turning to `O=C(Cc1ccccc1)Nc1ccc(C(=O)Nc2ccccc2C(=O)O)cc1`, the activity change, negative = inhibition is 5.48%.

Take `O=C(O)c1cccc(NC(=O)c2cccc(S(=O)(=O)Nc3cccc([N+](=O)[O-])c3)c2)c1`: the activity change, negative = inhibition was -2.25%.

For the compound `O=S(=O)(NCCCN1CCN(c2ccccc2F)CC1)c1cccc2cccnc12`, the activity change, negative = inhibition was 20.3%.

For `CNCc1ccccc1Sc1ccc(O)c(O)c1`, the activity change, negative = inhibition was -78.5%.

On to `CC(=O)c1c(C)oc(C)c1CSCc1ccc(C(=O)O)o1`, for which the activity change, negative = inhibition is 16.7%.

For the compound `CC(C)NC(=O)c1ccc(CSCc2ccccc2Cl)o1`, the activity change, negative = inhibition was -4.45%.
